{"source": "PubChem BioAssay AID696", "about": "(Sanford-Burnham Center for Chemical Genomics, 2007)", "note": "Out of some 96,000 compounds screened, about 1,200 (1.2%) were called active. No stated cut-off is given here; in the data, active means activation fold above about 2; inactive means the rest. Many of the other results were omitted from the sample, so actives are more common in it than they were."}
{"target": "Alkaline phosphatase, placental type (Homo sapiens) (UniProt P05187)", "sequence (P05187 whole entry, looked up)": "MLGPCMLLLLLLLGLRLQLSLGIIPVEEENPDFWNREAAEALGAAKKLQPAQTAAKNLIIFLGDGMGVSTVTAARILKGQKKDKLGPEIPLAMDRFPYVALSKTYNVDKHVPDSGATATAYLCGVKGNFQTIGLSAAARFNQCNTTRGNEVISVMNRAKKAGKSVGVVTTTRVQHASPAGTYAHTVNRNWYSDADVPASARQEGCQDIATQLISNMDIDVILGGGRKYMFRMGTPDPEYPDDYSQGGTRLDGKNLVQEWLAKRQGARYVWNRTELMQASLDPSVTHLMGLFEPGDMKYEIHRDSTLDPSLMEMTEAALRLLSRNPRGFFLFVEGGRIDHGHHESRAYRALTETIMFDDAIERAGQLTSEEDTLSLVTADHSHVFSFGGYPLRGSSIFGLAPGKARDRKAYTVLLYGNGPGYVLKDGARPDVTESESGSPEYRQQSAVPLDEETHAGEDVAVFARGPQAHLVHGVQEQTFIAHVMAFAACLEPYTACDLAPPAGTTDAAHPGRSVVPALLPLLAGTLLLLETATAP", "test": "PLAP enzyme activators, biochemical, luminescence, HTS (AID 696)", "conditions": "purified PLAP enzyme, luminescent substrate read-out; at 20 µM; active compounds read high"}
{"compound": "CCCCCCCC(=O)NC(Nc1ccccc1OC)C(Cl)(Cl)Cl", "note": "(stereo unspecified)", "activation fold": "0.9 (inactive)"}
{"compound": "Cc1ccc(C)c(N2CCN(S(=O)(=O)c3ccc4c(c3)oc(=O)n4C)CC2)c1", "activation fold": "1.4 (inactive)"}
{"compound": "CCOC(=O)c1[nH]cnc1C(=O)NC1CCCCC1", "activation fold": "2.2 (active)"}
{"compound": "Cc1ccc(/C=N\\n2c(-c3ccccc3)n[nH]c2=S)s1", "activation fold": "1.3 (inactive)"}
{"compound": "Cc1cccc(N2C(=O)C3C(c4ccccc4)OC4(C(=O)c5ccccc5C4=O)C3C2=O)c1", "note": "(stereo unspecified)", "activation fold": "1.2 (inactive)"}
{"compound": "COc1cccc2c1OCC1COc3c(c(=O)n(C)c(=O)n3C)C21", "note": "(stereo unspecified)", "activation fold": "1 (inactive)"}
{"compound": "CC(=O)c1sc(NC(=O)c2cccc3ccccc23)nc1C", "activation fold": "1 (inactive)"}
{"compound": "CC(C)NC(=O)c1ccc(Sc2ccccc2)c([N+](=O)[O-])c1", "activation fold": "1.2 (inactive)"}
{"compound": "COc1ccc(CCNC(=O)COC(=O)c2ccc[nH]c2=O)cc1", "activation fold": "1 (inactive)"}
{"compound": "CN1CCN(S(=O)(=O)c2ccc3[nH]cc(C(=O)O)c(=O)c3c2)CC1", "activation fold": "1.1 (inactive)"}
{"compound": "Cc1[nH]n(-c2cccc(Cl)c2)c(=O)c1/C=N/n1c(C)nc2ccccc2c1=O", "activation fold": "2.1 (active)"}
{"compound": "O=C(COc1ccc(Br)cc1F)NC1CCN(Cc2ccccc2)CC1", "activation fold": "1.7 (inactive)"}
{"compound": "COc1ccc(CNC(=O)CCn2cccc2)cc1", "activation fold": "1 (inactive)"}
{"compound": "O=C1C(Cl)=C(N2CCOCC2)C(=O)N1c1ccccc1", "activation fold": "1 (inactive)"}
{"compound": "CONC(=O)c1cc(OCC(F)(F)F)ccc1OCC(F)(F)F", "activation fold": "1 (inactive)"}
{"compound": "CCC(C)(C)c1ccc(Oc2ccc(NC(=O)COC(=O)C3=COCCO3)cc2)cc1", "activation fold": "2.9 (active)"}
{"compound": "CC/C(C)=N/Nc1nc2sc3c(c2c(=O)[nH]1)CC(C)(C)OC3", "activation fold": "1.1 (inactive)"}
{"compound": "Nc1nc(SCCOc2ccccc2)n[nH]1", "activation fold": "2 (active)"}
{"compound": "Cc1ccc2[nH]c(=O)c(CN(CCCN(C)C)C(=O)Nc3cccc(Cl)c3)cc2c1", "activation fold": "1.5 (inactive)"}
{"compound": "CC1CCN(C(NC(=O)c2ccco2)C(=O)c2ccccc2)CC1", "note": "(stereo unspecified)", "activation fold": "1.1 (inactive)"}
{"compound": "N#C/C(=C(\\O)CCl)c1nnc2n1CCCCC2", "activation fold": "0.8 (inactive)"}
{"compound": "COCCCn1c(SCc2cccc(OC)c2)nc2cc(OC)c(OC)cc2c1=N", "activation fold": "1.5 (inactive)"}
{"compound": "O=C(CN1C(=O)C2C3C=CC(C3)C2C1=O)Nc1nc(-c2ccccn2)cs1", "note": "(stereo unspecified)", "activation fold": "2.3 (active)"}
{"compound": "NC(=O)C1(N2CCCCC2)CCN(C(=S)Nc2ccc(Cl)cc2)CC1", "activation fold": "0.9 (inactive)"}
{"compound": "CC(C)CNC(=S)NNC(=O)c1ccccc1OC(F)F", "activation fold": "1.6 (inactive)"}
{"compound": "Cc1cccc(C)c1NC(=O)CSc1nnc(-c2ccccc2)n1Cc1ccc2c(c1)OCO2", "activation fold": "1.4 (inactive)"}
{"compound": "CCOc1nnc(C)c2c(C)n(-c3cccc(Cl)c3)nc12", "activation fold": "2.1 (active)"}
{"compound": "CCOC(=O)c1c(NC(=O)c2cccs2)sc(C)c1C", "activation fold": "1.1 (inactive)"}
{"compound": "COCCn1c(C)cc(C2=NNC(=Nc3ccc(F)cc3)SC2)c1C", "activation fold": "1.2 (inactive)"}
{"compound": "CCOc1ccccc1NC(=O)Nc1cc(OC)ccc1OC", "activation fold": "0.8 (inactive)"}
{"compound": "COC(=O)CSc1snnc1-c1ccc(Cl)c(Cl)c1", "activation fold": "1 (inactive)"}
{"compound": "Cn1c(-c2sc3cc(C(F)(F)F)cnc3c2-c2ccccc2)n[nH]c1=S", "activation fold": "2.6 (active)"}
{"compound": "COc1ccc(C(=O)CSc2n[nH]c(N)n2)cc1", "activation fold": "1.5 (inactive)"}
{"compound": "COc1ccccc1NC(=O)CN1CCN(S(=O)(=O)c2ccc(Br)cc2)CC1", "activation fold": "1 (inactive)"}
{"compound": "CCCCNC(=S)NNC(=O)c1cc(C)on1", "activation fold": "2 (active)"}
{"compound": "COc1ccccc1CCNC(=O)c1cnccn1", "activation fold": "1.2 (inactive)"}
{"compound": "Oc1c(C(c2ccco2)N2CCC3(CC2)OCCO3)sc2ncnn12", "note": "(stereo unspecified)", "activation fold": "1.7 (inactive)"}
{"compound": "COC(=O)c1[nH]c2ccc(Br)cc2c1NC(=O)Oc1ccccc1", "activation fold": "1.1 (inactive)"}
{"compound": "O=C(Nc1ncccn1)c1cccs1", "activation fold": "0.9 (inactive)"}
{"compound": "COc1ccc(C(=O)c2c(C)oc3cc([N+](=O)[O-])c(O)c([N+](=O)[O-])c23)cc1", "activation fold": "0.9 (inactive)"}
{"compound": "O=C1C=C(c2ccc(Cl)cc2)C(=O)N1Nc1ccccc1", "activation fold": "0.9 (inactive)"}
{"compound": "COc1cc2c(cc1OC)C(C(=O)NCc1ccco1)C1c3ccccc3CCN1C2=O", "note": "(stereo unspecified)", "activation fold": "1.2 (inactive)"}
{"compound": "O=C(NCCCN1CCOCC1)c1cc2c(s1)CCC2", "activation fold": "1.3 (inactive)"}
{"compound": "Cc1occc1C(=O)Nc1nnc(C2CCCCC2)s1", "activation fold": "1 (inactive)"}
{"compound": "Cc1ccc(S(=O)(=O)Nc2nc(C)cc(-n3nc(C)cc3C)n2)cc1", "activation fold": "1.4 (inactive)"}
{"compound": "Cc1ccccc1C(OCC(O)CN1CCCCC1CCO)c1ccccc1", "note": "(stereo unspecified)", "activation fold": "2.1 (active)"}
{"compound": "COC(=O)c1ccc(CSc2nnc(NC(C)C)s2)cc1", "activation fold": "0.9 (inactive)"}
{"compound": "CCCC(=O)Nc1cc(OCC)c(NC(=O)NC2CCCCC2)cc1OCC", "activation fold": "0.9 (inactive)"}
{"compound": "CC(C)(C)N1CC(c2nc3ccccc3n2Cc2ccc(F)cc2)CC1=O", "note": "(stereo unspecified)", "activation fold": "1.1 (inactive)"}
{"compound": "CCOc1cccc(C(=O)Nc2cnn(Cc3ccccc3)c2)c1", "activation fold": "0.7 (inactive)"}
{"compound": "O=C(/C=C\\NCC(=O)c1ccccc1)c1ccccc1", "activation fold": "0.9 (inactive)"}
{"compound": "Cc1ccc(S(=O)(=O)NCCSC(C)(C)C)cc1", "activation fold": "0.9 (inactive)"}
{"compound": "CCOc1ccc2nc(N3CCCN(C(=O)Nc4ccccc4C)CC3)c(C#N)cc2c1", "activation fold": "2 (active)"}
{"compound": "C=CCn1c(SCc2c(C)noc2C)nc2sc3c(c2c1=O)CCC(C)C3", "note": "(stereo unspecified)", "activation fold": "1.4 (inactive)"}
{"compound": "O=C(CSCc1ccccc1)N1CCc2ccccc21", "activation fold": "0.7 (inactive)"}
{"compound": "Cc1ccc(C(c2sc3nc(C)nn3c2O)N2CCN(c3ccc(F)cc3)CC2)cc1", "note": "(stereo unspecified)", "activation fold": "1.7 (inactive)"}
{"compound": "O=C(Nc1cccc2ccccc12)N1CCN(Cc2ccc3c(c2)OCO3)CC1", "activation fold": "2.1 (active)"}
{"compound": "Cc1cccc(N(CC(=O)N=Nc2c(O)[nH]c3ccccc23)S(C)(=O)=O)c1C", "activation fold": "1.9 (inactive)"}
{"compound": "O=C(O)CSCNC(=O)CC12CC3CC(CC(C3)C1)C2", "activation fold": "1.2 (inactive)"}
{"compound": "O=C(CCCC(=O)N(CC(=O)NC1CCCC1)Cc1ccccc1Cl)Nc1ccccn1", "activation fold": "2 (active)"}
{"compound": "CC(C)NS(=O)(=O)c1ccc(OCC(=O)Nc2ccc3c(c2)OCCO3)cc1", "activation fold": "0.7 (inactive)"}
{"compound": "Cc1[nH]c(=O)c(C(=O)/C=C/c2ccccc2)c2c1CCCC2", "activation fold": "1.2 (inactive)"}
{"compound": "Cc1cccc(N2CCN(S(=O)(=O)c3ccc4[nH]c(=O)c(=O)[nH]c4c3)CC2C)c1", "note": "(stereo unspecified)", "activation fold": "2.2 (active)"}
{"compound": "C=CCNC(=S)NNc1ncnc2sc3c(c12)CC(C)(C)OC3", "activation fold": "2.2 (active)"}
{"compound": "COc1ccccc1OCc1nc2ccccc2s1", "activation fold": "1 (inactive)"}
{"compound": "CCCc1nnc(NC(=O)CN2C(=O)c3ccccc3S2(=O)=O)s1", "activation fold": "2.2 (active)"}
{"compound": "Cc1nonc1NC(=O)c1ccccc1Br", "activation fold": "1.2 (inactive)"}
{"compound": "Nc1nc(SCc2ccccc2Cl)n[nH]1", "activation fold": "1.5 (inactive)"}
{"compound": "CCCCC(=O)N/N=C(\\C)CC(=O)Nc1cc(Cl)ccc1OC", "activation fold": "0.9 (inactive)"}
{"compound": "Cc1cc(C(=O)NCCCc2ccccc2)no1", "activation fold": "0.9 (inactive)"}
{"compound": "O=C(CN1C(=O)COc2ccccc21)Nc1ccc(F)cc1", "activation fold": "2.5 (active)"}
{"compound": "Cc1ccc(CNC(=O)C2CC(c3ccccc3[N+](=O)[O-])=NO2)o1", "note": "(stereo unspecified)", "activation fold": "0.9 (inactive)"}
{"compound": "OC(COc1cccc(OCC(O)CN2CCCC2)c1)CN1CCCC1", "note": "(stereo unspecified)", "activation fold": "1.2 (inactive)"}
{"compound": "O=C(Nc1nnc(SCc2ccc(Cl)cc2Cl)s1)C1COc2ccccc2O1", "note": "(stereo unspecified)", "activation fold": "1.1 (inactive)"}
{"compound": "COc1ccc(OC)c(NC(=O)CN2CCN(C(=O)c3ccco3)CC2)c1", "activation fold": "1.2 (inactive)"}
{"compound": "COc1ccc(NC(C)=O)cc1NC(=O)CN1CCN(c2ccccn2)CC1", "activation fold": "1 (inactive)"}
{"compound": "CCOc1ccc(C(CCc2ccccc2)NC(=O)c2ccc(OC)c(OC)c2)cc1OCC", "note": "(stereo unspecified)", "activation fold": "2.2 (active)"}
{"compound": "O=C(Nc1cccc(Cl)c1)Nc1nnc(-c2ccccc2)o1", "activation fold": "1.1 (inactive)"}
{"compound": "C=CCN(C(=O)Cn1ncc2c1-c1cc(C)ccc1OC2)c1ccccc1", "activation fold": "1.2 (inactive)"}
{"compound": "O=C(OCN1C(=O)c2ccccc2C1=O)/C(=C\\c1ccco1)NC(=O)c1ccccc1", "activation fold": "1.1 (inactive)"}
{"compound": "Cc1nn(C)cc1C(=O)NNC(=S)Nc1ccc(Cl)cc1", "activation fold": "2.2 (active)"}
{"compound": "CCc1c(C)nc2cc(C)[nH]n2c1=O", "activation fold": "0.9 (inactive)"}
{"compound": "CCOC(=O)CSc1nnc(CNC(=O)Cc2ccccc2)n1-c1ccccc1OC", "activation fold": "1 (inactive)"}
{"compound": "CN(Cc1nc2ccccc2c(=O)[nH]1)Cc1cc(=O)oc2ccc3ccccc3c12", "activation fold": "1.6 (inactive)"}
{"compound": "COc1ccccc1C(=O)Nc1nc2nc(-c3ccccc3)cc(=O)n2[nH]1", "activation fold": "1.1 (inactive)"}
{"compound": "CCOc1cccc(-n2nnnc2-c2ccc(OC)cc2)c1", "activation fold": "1.4 (inactive)"}
{"compound": "Cc1occc1C(=O)NNC(=S)NCC(C)C", "activation fold": "2.3 (active)"}
{"compound": "c1ccc2c(c1)OCC(CNc1ncnc3nc[nH]c13)O2", "note": "(stereo unspecified)", "activation fold": "1.6 (inactive)"}
{"compound": "CCOC(=O)C1=NNC2(c3ccc(Cl)cc3)C(=O)N(c3cc(C)cc(C)c3)C(=O)C12", "note": "(stereo unspecified)", "activation fold": "1.1 (inactive)"}
{"compound": "Cc1cc(/C=C2/SC(=O)N(CC(=O)OC(C)C)C2=O)c(C)n1C", "activation fold": "1 (inactive)"}
{"compound": "Cc1nnc(NC(=O)CCCOc2ccccc2)s1", "activation fold": "1 (inactive)"}
{"compound": "COc1ccc2c(CC(=O)Nc3nnc(C4CC4)s3)coc2c1", "activation fold": "0.9 (inactive)"}
{"compound": "Cc1cc(C(F)(F)F)n2ncc(-c3ccccc3)c2n1", "activation fold": "0.9 (inactive)"}
{"compound": "CCCc1nc2scc(-c3ccc(C)cc3)c2c(=O)n1N", "activation fold": "0.9 (inactive)"}
{"compound": "CNC(=O)CN1C(=O)c2ccccc2S1(=O)=O", "activation fold": "0.9 (inactive)"}
{"compound": "COC(=O)c1ccc(C(=O)Nc2cc(Cl)ccc2Cl)cc1NC(=O)c1ccccc1C", "activation fold": "1 (inactive)"}
{"compound": "Cc1cc(C)nc(SC(C)C(=O)N/N=C/c2cccs2)n1", "note": "(stereo unspecified)", "activation fold": "0.9 (inactive)"}
{"compound": "N/C(=N\\OC(=O)CCc1ccccc1)c1ccc(Cl)cc1", "activation fold": "0.9 (inactive)"}
{"compound": "CC(=O)c1ccc(OCCN2CCOCC2)cc1", "activation fold": "0.9 (inactive)"}
{"compound": "COc1ccc(Cl)cc1NC(=O)CN(C)C(=O)CNC(=O)C12CC3CC(CC(C3)C1)C2", "activation fold": "2 (active)"}
{"compound": "Cc1ccc(-n2nc3ccc(NC(=O)/C=C/c4ccco4)cc3n2)cc1C", "activation fold": "0.9 (inactive)"}
